From PubChem BioAssay AID1159580 (chemical genetic matrix, 2015)
Among all 5,500 compounds or so, about 2,000 (36%) were called active. Another 18% or so got no clear call; they are omitted. No stated cut-off is given here; in the data, active means normalized growth mostly below about 0.91 (no sharp cut-off); inconclusive means no clear call, values can overlap the other calls; inactive means mostly above about 0.92. This is one part of the list.

Experiment: chemical genetic growth profiling, strain panel (AID 1159580);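 further: tested at 20 µM; growth read once vehicle control cultures reached saturation at 30 °C; 1 = growth at the plate median or of vehicle wells; lower values mean less growth of the strain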
Details: growth OD

Measured: normalized growth

CNNC
inactive: S. cerevisiae deletion strains, locus YJR075W, strain HOC1, active compounds read low 1.02 | S. cerevisiae deletion strains, locus YKL009W, strain mrt4, active compounds read low 0.981 | S. cerevisiae deletion strains, locus YKL068W, active compounds read low 1.01 | S. cerevisiae deletion strains, locus YKL085W, strain MDH1 (second series), active compounds read low 1.01 | S. cerevisiae deletion strains, locus YKL085W, strain MDH1, active compounds read low 1.01 | S. cerevisiae deletion strains, locus YKL160W, strain elf1, active compounds read low 0.99 | S. cerevisiae deletion strains, locus YKL190W, strain CNB1, active compounds read low 1.02 | S. cerevisiae deletion strains, locus YKR001C, strain vps1, active compounds read low 1.01 | S. cerevisiae deletion strains, locus YKR026C, strain gcn3, active compounds read low 1.02 | S. cerevisiae deletion strains, locus YKR091W, strain srl3, active compounds read low 1.02 | S. cerevisiae deletion strains, locus YLL001W, strain dnm1, active compounds read low 1.02 | S. cerevisiae deletion strains, locus YLL026W, active compounds read low 1 | S. cerevisiae deletion strains, locus YLL041C, strain sdh2, active compounds read low 1.02 | S. cerevisiae deletion strains, locus YLR027C, strain aat2, active compounds read low 1.01 | S. cerevisiae deletion strains, locus YLR039C, strain RIC1, active compounds read low 1.09 | S. cerevisiae deletion strains, locus YLR058C, strain SHM2, active compounds read low 1.02 | S. cerevisiae deletion strains, locus YLR102C, strain apc9, active compounds read low 0.998 | S. cerevisiae deletion strains, locus YLR221C, strain rsa3, active compounds read low 1.01 | S. cerevisiae deletion strains, locus YLR258W, strain gsy2, active compounds read low 1.01 | S. cerevisiae deletion strains, locus YLR262C, strain YPT6 (second series), active compounds read low 1.01 | S. cerevisiae deletion strains, locus YLR262C, strain YPT6, active compounds read low 1.09 | S. cerevisiae deletion strains, locus YLR268W, strain sec22, active compounds read low 1.02 | S. cerevisiae deletion strains, locus YLR320W, strain mms22, active compounds read low 1.01 | S. cerevisiae deletion strains, locus YLR330W, strain CHS5, active compounds read low 1.02 | S. cerevisiae deletion strains, locus YLR342W, strain FKS1 (second series), active compounds read low 1.01 | S. cerevisiae deletion strains, locus YLR342W, strain FKS1, active compounds read low 1.01 | S. cerevisiae deletion strains, locus YLR357W, strain rsc2, active compounds read low 0.986 | S. cerevisiae deletion strains, locus YLR370C, strain arc18, active compounds read low 1.01 | S. cerevisiae deletion strains, locus YLR371W, strain rom2, active compounds read low 1 | S. cerevisiae deletion strains, locus YLR384C, strain iki3, active compounds read low 1.01 | S. cerevisiae deletion strains, locus YLR418C, strain cdc73, active compounds read low 0.997 | S. cerevisiae deletion strains, locus YML016C, strain PPZ1, active compounds read low 1.02 | S. cerevisiae deletion strains, locus YML032C, strain rad52, active compounds read low 0.97 | S. cerevisiae deletion strains, locus YML120C, strain ndi1, active compounds read low 1.03 | S. cerevisiae deletion strains, locus YML124C, strain tub3, active compounds read low 1.01 | S. cerevisiae deletion strains, locus YMR058W, strain fet3, active compounds read low 1.01 | S. cerevisiae deletion strains, locus YMR078C, strain ctf18, active compounds read low 0.994 | S. cerevisiae deletion strains, locus YMR125W, strain sto1, active compounds read low 1 | S. cerevisiae deletion strains, locus YMR129W, active compounds read low 0.999 | S. cerevisiae deletion strains, locus YMR205C, strain PFK2, active compounds read low 1.02 | S. cerevisiae deletion strains, locus YMR223W, strain ubp8, active compounds read low 1 | S. cerevisiae deletion strains, locus YMR231W, strain pep5, active compounds read low 1.01 | S. cerevisiae deletion strains, locus YMR263W, strain SAP30, active compounds read low 1.03 | S. cerevisiae deletion strains, locus YMR307W, strain GAS1, active compounds read low 1.04 | S. cerevisiae deletion strains, locus YNL067W, strain RPL9B, active compounds read low 1.03 | S. cerevisiae deletion strains, locus YNL071W, strain lat1, active compounds read low 0.989 | S. cerevisiae deletion strains, locus YNL128W, strain TEP1, active compounds read low 1.03 | S. cerevisiae deletion strains, locus YNL153C, strain GIM3, active compounds read low 1.03 | S. cerevisiae deletion strains, locus YNL209W, strain ssb2, active compounds read low 1.01 | S. cerevisiae deletion strains, locus YNL233W, strain BNI4, active compounds read low 1.03 | S. cerevisiae deletion strains, locus YNL248C, strain rpa49, active compounds read low 1.03 | S. cerevisiae deletion strains, locus YNL250W, strain rad50, active compounds read low 0.997 | S. cerevisiae deletion strains, locus YNL271C, strain bni1, active compounds read low 1.01 | S. cerevisiae deletion strains, locus YNL298W, strain CLA4, active compounds read low 0.994 | S. cerevisiae deletion strains, locus YNL307C, strain MCK1, active compounds read low 0.998 | S. cerevisiae deletion strains, locus YNL322C, strain KRE1 (second series), active compounds read low 1.02 | S. cerevisiae deletion strains, locus YNL322C, strain KRE1, active compounds read low 1.03 | S. cerevisiae deletion strains, locus YNR049C, strain mso1, active compounds read low 1 | S. cerevisiae deletion strains, locus YNR052C, strain pop2, active compounds read low 0.994 | S. cerevisiae deletion strains, locus YOL006C, strain TOP1, active compounds read low 1.08 | S. cerevisiae deletion strains, locus YOL012C, strain htz1 1.09 | S. cerevisiae deletion strains, locus YOL147C, strain pex11, active compounds read low 0.995 | S. cerevisiae deletion strains, locus YOR001W, strain rrp6, active compounds read low 1.02 | S. cerevisiae deletion strains, locus YOR061W, strain CKA2, active compounds read low 1.02 | S. cerevisiae deletion strains, locus YOR069W, strain VPS5, active compounds read low 1.01 | S. cerevisiae deletion strains, locus YOR070C, strain gyp1, active compounds read low 1.01 | S. cerevisiae deletion strains, locus YOR080W, strain dia2, active compounds read low 0.99 | S. cerevisiae deletion strains, locus YOR083W, strain WHI5, active compounds read low 1.01 | S. cerevisiae deletion strains, locus YOR106W, strain vam3, active compounds read low 1.02 | S. cerevisiae deletion strains, locus YOR136W, strain idh2, active compounds read low 0.994 | S. cerevisiae deletion strains, locus YOR144C, strain elg1, active compounds read low 1 | S. cerevisiae deletion strains, locus YOR184W, strain ser1, active compounds read low 1 | S. cerevisiae deletion strains, locus YOR265W, strain rbl2, active compounds read low 1.02 | S. cerevisiae deletion strains, locus YOR270C, strain vph1, active compounds read low 1.1 | S. cerevisiae deletion strains, locus YOR290C, strain snf2, active compounds read low 1.03 | S. cerevisiae deletion strains, locus YOR316C, strain cot1, active compounds read low 1.01 | S. cerevisiae deletion strains, locus YPL051W, strain arl3, active compounds read low 1 | S. cerevisiae deletion strains, locus YPL055C, strain LGE1, active compounds read low 1.06 | S. cerevisiae deletion strains, locus YPL078C, strain atp4, active compounds read low 1.01 | S. cerevisiae deletion strains, locus YPL106C, strain sse1, active compounds read low 1 | S. cerevisiae deletion strains, locus YPL240C, strain hsp82, active compounds read low 1.01 | S. cerevisiae deletion strains, locus YPL241C, strain CIN2, active compounds read low 1.02 | S. cerevisiae deletion strains, locus YPR119W, strain clb2, active compounds read low 1 | S. cerevisiae deletion strains, locus YPR141C, strain kar3, active compounds read low 1.01 | S. cerevisiae deletion strains, locus YPR163C, strain tif3, active compounds read low 0.994 | S. cerevisiae deletion strains, locus YPR167C, strain met16, active compounds read low 1 | S. cerevisiae deletion strains, strain wtn01, active compounds read low 1.02 | S. cerevisiae strains, strain wild type, active compounds read low 1.01
